# Values joined by “and” are separate entries in the source; they are usually repeats but may differ in a detail not shown here. Equal entries are not always repeated. Records with an inconclusive call do not appear. Unmarked numbers belong to inactive results. Active and inactive are the calls of the source. Calls come from the whole dose curve; as a rule, active = well fitted curve in the direction sought with a large enough effect; inconclusive = small, poorly fitted or top-dose-only effect, or another doubt; inactive = no such curve, though single readings can be large; an effect the other way counts as inactive or inconclusive.
# Legend:
# [1] = Viability qHTS for spleen associated tyrosine kinase inhibitor (SYKi) drug resistant MV4-11 cells (AID 1963824); conditions: SYKi-resistant MV4-11 viability, CellTiter-Glo, 72 h; series mostly up to 45 µM; note: nearly all actives have a fitted effect of over 35% in size
# Method in brief: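 CellTiter-Glo luminescence, read 10 min after reagent addition, reports viability after a 72 hr compound exposure. Cells are an MV4-11 line made resistant to SYK inhibition, seeded at 500 per well onto compound-containing plates.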
# [2] = Quantitative highthroughput screen to assess conditional lethalithy of NOMO1 cells grown in RPMI1640 with untreated serum (RPMI+s) (AID 1963876); conditions: NOMO1 AML cells in RPMI+serum, CellTiter-Glo viability, 48 h; series mostly up to 45.8 µM; note: nearly all actives have a fitted effect of over 35% in size;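 for Viability: 100% = DMSO wells and 0% = empty wells without cells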
# Method in brief: (§1)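 Each medium arm—HPLM with 10% dialyzed FBS, or RPMI1640 with 5 mM glucose and 10% untreated or dialyzed FBS—was screened against an 11-point, 3-fold compound titration for 48 h at 37 °C, with CellTiter-Glo luminescence as endpoint.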
# [3] = Quantitative highthroughput screen to assess conditional lethalithy of NOMO1 cells grown in RPMI1640 with dialyzed fetal bovine serum (RPMI+ds) (AID 1963877); conditions: NOMO1 in RPMI+dialyzed FBS viability, ATP luminescence, 48 h; series mostly up to 45.8 µM; note: nearly all actives have a fitted effect of over 30% in size;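 for Viability: 100% = DMSO control wells and 0% = empty wells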
# Method in brief: as §1
# [4] = Quantitative highthroughput screen to assess conditional lethalithy of NOMO1 cells grown in Human Plasma-Like Medium with dialyzed fetal bovine serum (HPLM+ds) (AID 1963878); conditions: NOMO1 AML cells in HPLM+ds, CellTiter-Glo viability, 48 h; series mostly up to 45.8 µM; note: nearly all actives have a fitted effect of over 35% in size;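 for Viability: 100% = DMSO wells and 0% = empty wells on each plate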
# Method in brief: as §1
# [5] = Quantitative highthroughput screen to assess conditional lethalithy of P12 Ichikawa cells grown in Human Plasma-Like Medium with dialyzed fetal bovine serum (HPLM+ds) (AID 1963879); conditions: ATP luminescence, 48 h; Potency: viability; series mostly up to 45.8 µM; note: nearly all actives have a fitted effect of over 35% in size
# Method in brief: as §1
# [6] = Quantitative highthroughput screen to assess conditional lethalithy of P12 Ichikawa cells grown in RPMI1640 with dialyzed fetal bovine serum (RPMI+ds) (AID 1963880); conditions: ATP luminescence, 48 h; Potency: P12-Ichikawa viability; series mostly up to 45.8 µM; note: nearly all actives have a fitted effect of over 35% in size;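 for Viability: 100% = DMSO wells and 0% = empty wells on each plate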
# Method in brief: as §1
# [7] = Quantitative highthroughput screen to assess conditional lethalithy of P12 Ichikawa cells grown in RPMI1640 with untreated serum (RPMI+s) (AID 1963881); conditions: ATP luminescence, 48 h; Potency: viability; series mostly up to 45.8 µM; note: nearly all actives have a fitted effect of over 35% in size;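 for Viability: 100% = DMSO wells and 0% = empty wells without cells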
# Method in brief: as §1
# [8] = Quantitative highthroughput screen to assess conditional lethalithy of SEM cells grown in Human Plasma-Like Medium with dialyzed fetal bovine serum (HPLM+ds) (AID 1963882); conditions: SEM B-ALL cells in HPLM+ds, CellTiter-Glo viability, 48 h; series mostly up to 45.8 µM; note: nearly all actives have a fitted effect of over 35% in size
# Method in brief: as §1
# [9] = Quantitative highthroughput screen to assess conditional lethalithy of SEM cells grown in RPMI1640 with unreated serum (RPMI+s) (AID 1963883); conditions: SEM B-ALL cells, CellTiter-Glo viability, 48 h; series mostly up to 45.8 µM; note: nearly all actives have a fitted effect of over 35% in size;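 for Viability: 100% = DMSO wells and 0% = empty wells without cells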
# Method in brief: as §1
# [10] = Quantitative highthroughput screen to assess conditional lethalithy of SEM cells grown in RPMI1640 with dialyzed fetal bovine serum (RPMI+ds) (AID 1963884); conditions: SEM B-ALL cells, RPMI+dialyzed FBS, CellTiter-Glo viability, 48 h; series mostly up to 45.8 µM; note: nearly all actives have a fitted effect of over 35% in size;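 for Viability: 100% = DMSO control wells and 0% = empty wells without cells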
# Method in brief: as §1
# [11] = Cellular viability qHTS for adrenocortical cancer (ACC) cell line SW-13 (AID 1963989); conditions: SW-13 ACC cells viability, CellTiter-Glo, 48 h; activity (max response): stronger effect = lower value; note: nearly all actives have a fitted effect of over 65% in size;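 for activity (max response): cells grown in serum-free medium with ITS supplement; % is set by controls: 0 for no effect and ±100 for the full control effect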
# Method in brief: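 Compound titrations (up to 46 uM final, in DMSO) were applied to SW-13 cells for 48 h at 37C/5% CO2. Reading used CellTiter-Glo after 20 min at room temperature; fitted curves yielded IC50 and efficacy.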
# [12] = Cellular viability qHTS for adrenocortical cancer (ACC) cell line NCI-H295R (AID 1963990); conditions: CellTiter-Glo ATP luminescence, 48 h; series mostly up to 46.1 µM; note: nearly all actives have a fitted effect of over 60% in size
# Method in brief: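 Readout: CellTiter-Glo luminescence, 20 min RT. Exposure: 48 h, 37C/5% CO2. Cells: NCI-H295R, ITS-DMEM serum-free. Range: up to 46 uM. Analysis: 4PL fit, IC50 plus efficacy.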
# Potency is the fitted concentration of half-maximal effect.
structure (smiles),measurement,setting,value
Cc1c(OCc2cccc(-c3ccc(C(=O)O)cc3)c2)cc2c(c1C)C(=O)C(C1CCCC1)C2 (stereo not drawn),Potency,[1],inactive
COc1ccc(/C=C/C(N)=O)cc1OC,Potency,[1],inactive
O=C(O)C[C@H]1CCc2c1[nH]c1ccc(OCc3ccc(C4CCCC4)c(C(F)(F)F)c3)cc21,Potency,[1],7.42 µM (active)
COc1ccc(Oc2cc(C)c(-c3csc(NC(=O)c4ccncc4)n3)c(C)c2)cc1,Potency,[1],0.092 µM (active)
Cc1ccccc1-n1c([C@H](C)Nc2nc(N)nc3nc[nH]c23)nc2cccc(C)c2c1=O,Potency,[1],2.91 µM (active)
Cc1cc(C)nc(NS(=O)(=O)c2ccc(NC(=S)NC(=O)COc3ccc(Br)cc3Cl)cc2)n1,Potency,[1],inactive
CC(=O)OC1CC(=O)C2(C)C3CC4=C(OC(C)CC4=O)OC3(C)CCC2C1(C)C (stereo not drawn),Potency,[1],inactive
CC(F)(F)CN1CCOc2c(nn(-c3ccccc3Cl)c2-c2ccc(Cl)cc2)C1=O,Potency,[1],20.6 µM (active)
C=C1[C@@H](C2=CC(=O)OC2)CC[C@@]2(O)[C@@H]1CC1[C@H]2CC[C@@H]2C[C@@H](O[C@H]3O[C@@H](C)[C@@H](O[C@@H]4O[C@H](CO[C@@H]5O[C@H](CO)[C@@H](O)[C@H](O)[C@H]5O)[C@@H](O)[C@H](O)[C@H]4O)[C@H](OC)[C@H]3O)CC[C@]12C (stereo partly drawn),Potency,[1],1.55 µM (active)
O=C(Nc1ccc(Oc2ccnc3[nH]ccc23)c(F)c1)c1cccn(-c2ccc(F)cc2)c1=O,Potency,[1],0.0146 µM (active)
same,Potency,[2],inactive
same,Potency,[3],inactive
same,Potency,[4],inactive
same,Potency,[5],inactive
same,Potency,[6],inactive
same,Potency,[7],inactive
same,Potency,[8],8330 nM (active)
Oc1ccc(-c2cnc3ccc(NCc4ccco4)nn23)cc1,Potency,[1],0.092 µM (active)
COc1ccc(NS(=O)(=O)c2sc3ccc(Cl)cc3c2C)cc1N1CCNCC1,Potency,[1],14.6 µM (active)
C[C@H]1[C@H](C)CC[C@]2(C(=O)O[C@@H]3O[C@H](CO)[C@@H](O)[C@H](O)[C@H]3O)CC[C@]3(C(=O)O)C(=CCC4[C@@]5(C)CC[C@H](O[C@@H]6O[C@H](CO)[C@@H](O)[C@H](O)[C@H]6O)C(C)(C)C5CC[C@]43C)[C@H]12 (stereo partly drawn),"viability, % of control",[1],96% [at 9.25 µM]
CN(C/C=C/c1ccccc1)Cc1cccc2ccccc12,Potency,[1],inactive
Nc1ccn([C@@H]2O[C@H](CO)[C@@H](O)C2O)c(=O)n1 (stereo partly drawn),Potency,[1],1.86 µM (active)
same,Potency,[2],inactive
same,Potency,[3],inactive
same,Potency,[4],1180 nM (active)
same,Potency,[5],inactive
same,Potency,[6],inactive
same,Potency,[7],inactive
O=C1O[C@H](C(O)CO)C(=O)C1=O (stereo partly drawn),Potency,[1],inactive
C=CC(C)(C)C1(CC2NC(=O)C3CCCN3C2=O)C(=O)Nc2cc3c(cc21)C=CC(C)(C)O3 (stereo not drawn),Potency,[1],1.12 µM (active)
Cc1ccc(NS(=O)(=O)c2cc3c(cc2Cl)CCC(=O)N3)cc1Cl,Potency,[1],9.2 µM (active)
N#Cc1cccnc1N1CCN(C(=O)c2cccc(Cc3n[nH]c(=O)c4ccccc34)c2)CC1,Potency,[1],0.186 µM (active)
C[C@H]1CC[C@@]2(OC1)O[C@H]1CC3C4CC[C@H]5C[C@@H](O)CC[C@]5(C)C4CC(=O)[C@]3(C)[C@H]1[C@@H]2C (stereo partly drawn),Potency,[1],inactive
OC[C@H]1O[C@@H](Oc2cc(O)cc(-c3cc4ccc(O)cc4o3)c2)[C@H](O)[C@@H](O)[C@@H]1O,Potency,[1],4.47 µM (active)
O=C(/C=C/c1ccc(O)cc1)OC[C@H]1O[C@@H](OC(=O)/C=C/c2ccccc2)[C@H](O)[C@@H](O)[C@@H]1O,Potency,[1],inactive
O=C1/C(=C/c2ccc(O)c(O)c2)Oc2ccccc21,Potency,[1],0.517 µM (active)
COc1cccc2nc(-c3cccs3)nc(NN3C(=O)C=C(C)C3=O)c12,Potency,[1],0.148 µM (active)
same,Potency,[2],1480 nM (active)
same,Potency,[3],1320 nM (active)
same,Potency,[4],469 nM (active)
same,Potency,[5],2090 nM (active)
same,Potency,[6],2960 nM (active)
same,Potency,[7],2640 nM (active)
same,Potency,[8],418 nM (active)
same,Potency,[9],935 nM (active)
same,Potency,[10],1320 nM (active)
same,Potency,[11],11.2 µM (active)
same,Potency,[12],2.82 µM (active)
CC(C)c1ccccc1Cc1cc(C(=O)Nc2ccc(S(=O)(=O)c3ccccc3C(C)(C)C)cc2)c(O)c(O)c1O,Potency,[1],7.42 µM (active)
same,Potency,[2],inactive
same,Potency,[3],inactive
same,Potency,[4],inactive
same,Potency,[5],inactive
same,Potency,[6],inactive
same,Potency,[7],inactive
same,Potency,[8],inactive
same,Potency,[9],inactive
CN1CCC(=C2c3ccccc3CC(=O)c3sccc32)CC1,Potency,[1],23.7 µM (active) and 20.9 µM (active)
same,Potency,[2],inactive
same,Potency,[3],inactive
same,Potency,[4],inactive
same,Potency,[5],inactive
same,Potency,[7],inactive
same,Potency,[8],inactive
same,Potency,[9],inactive
same,Potency,[10],inactive
same,activity (max response),[11],-6.42% and -1.59%
same,Potency,[12],inactive
C[C@@]12O[C@@H](C[C@]1(O)CO)n1c3ccccc3c3c4c(c5c6ccccc6n2c5c31)CNC4=O,Potency,[1],0.0074 µM (active)
same,Potency,[2],1320 nM (active)
same,Potency,[3],1320 nM (active)
same,Potency,[4],833 nM (active)
same,Potency,[5],935 nM (active)
same,Potency,[6],833 nM (active)
same,Potency,[7],662 nM (active)
same,Potency,[8],166 nM (active)
same,Potency,[9],46.9 nM (active)
same,Potency,[10],105 nM (active)
same,Potency,[11],2.82 µM (active)
same,Potency,[12],3.98 µM (active)
NCc1ccc(OCCCc2sc(-c3ccc4c(c3)/C(=N/Nc3nc5ccccc5s3)CCC4)nc2C(=O)O)cc1,Potency,[1],9.34 µM (active)
same,Potency,[2],5.9 nM (active)
same,Potency,[3],16.6 nM (active)
same,Potency,[4],inactive
same,Potency,[5],4.7 nM (active)
same,Potency,[6],9.3 nM (active)
same,Potency,[7],33.1 nM (active)
same,Potency,[10],4.7 nM (active)
same,Potency,[12],inactive
O=C(CCCCCCC(=O)Nc1ccccc1)NO,Potency,[1],1.3 µM (active) and 1.18 µM (active)
same,Potency,[2],14800 nM (active)
same,Potency,[3],16600 nM (active)
same,Potency,[4],10500 nM (active)
same,Potency,[5],4180 nM (active)
same,Potency,[6],3320 nM (active)
same,Potency,[7],3320 nM (active)
same,Potency,[9],3720 nM (active)
same,Potency,[10],3320 nM (active)
same,Potency,[11],4.11 µM (active) and 3.16 µM (active)
same,Potency,[12],820 nM (active) and 1 µM (active)
Cc1c(OCC(F)(F)F)ccnc1CS(=O)c1nc2ccccc2[nH]1 (stereo not drawn),Potency,[1],16.6 µM (active)
same,Potency,[2],inactive
same,Potency,[3],inactive
same,Potency,[4],inactive
same,Potency,[5],inactive
same,Potency,[6],inactive
same,Potency,[7],inactive
same,Potency,[8],inactive
same,Potency,[9],inactive
same,Potency,[10],inactive
same,Potency,[12],inactive
C[C@]12CC[C@H](O)CC1=CCC1C2CC[C@]2(C)C(n3cnc4ccccc43)=CCC12 (stereo partly drawn),Potency,[1],7.42 µM (active)
same,Potency,[2],inactive
same,Potency,[3],inactive
same,Potency,[4],inactive
same,Potency,[5],inactive
same,Potency,[6],inactive
same,Potency,[7],inactive
same,Potency,[8],inactive
same,Potency,[9],inactive
same,Potency,[10],inactive
same,activity (max response),[11],-10.3%
same,Potency,[12],inactive
